# Measurements taken from PubChem BioAssay.
# Calls of active or inactive are those of the source. Unless noted, how the calls were made is not given here.
# What was measured:
# [1] = tested on: Wnt5a (protein binding on small-molecule microarray); test: Wnt5a binders on small-molecule microarray, primary screen, biophysical, 635/667 nm fluorescence (AID 1142); settings: 635 nm fluorescence, higher = more signal;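 further: fluorescence read at 667 nm with signal to noise per printed feature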
# [2] = cell viability in Huh7 cells, primary screen, cytotoxicity control for HCV replication inhibitor project, CellTiter-Glo luminescence, basal, 48 h (AID 1143); settings: Huh7 HCV replicon, higher = more signal, called active from +8 up or from −8 down;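 further: Huh7 hepatoma cells carrying a hepatitis C replication reporter with no stimulus; test concentration not given here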
# [3] = P. aeruginosa biofilm formation inhibitors, primary screen, PAO1 strain, BacTiter-Glo luminescence, LB-PBS (AID 1144); settings: 12 h, higher = more signal
# [4] = CREB reporter modulators without forskolin, primary screen, cell-based, PC12, CRE-LacZ reporter, unstimulated (AID 1145); settings: no forskolin, luminescence, 4.5 h, higher = more signal, called active from +8 up or from −8 down
# [5] = CREB reporter modulators under forskolin, primary screen, cell-based, PC12, CRE-LacZ reporter, forskolin-stimulated (AID 1146); settings: luminescence, 4.5 h, higher = more signal, called active from +8 up or from −8 down;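 further: PC12 cells with 6xCRE LacZ reporter stimulated by forskolin 10 µM; beta-galactosidase reporter signal reflecting CREB driven transcription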
# [6] = target: Streptavidin (Streptomyces avidinii) (UniProt P22629); test: streptavidin binders on small-molecule microarray, primary screen, artefact control for SMM compound annotation, biophysical, 635/667 nm fluorescence (AID 1147); settings: streptavidin binding, higher = more signal;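 further: signal reflects streptavidin binding to arrayed compounds as a control protein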
# [7] = small-molecule binders of probe aInhba, primary screen, biochemical, small-molecule microarray, 635/667 nm fluorescence (AID 1148); settings: higher = more signal;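 further: score merges 667nm spot fluorescence with signal-to-noise for antibody binding to printed compounds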
# [8] = target: Torsin-1A (Homo sapiens) (UniProt O14656); test: torsin A binders from cell lysate, primary screen, small-molecule microarray, wild-type, 635/667 nm (AID 1149); settings: COS7 hTOR1A-WT lysate, 635 nm fluorescence, higher = more signal
# [9] = target: Torsin-1A (Homo sapiens) (UniProt O14656); test: small-molecule binders of mutant TOR1A in lysate, primary screen, cell lysate, small-molecule microarray, COS7 lysate, 635/667 nm fluorescence (AID 1150); settings: COS7 hTOR1A mutant lysate, 635 nm fluorescence, higher = more signal;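 further: score pools 667 nm emission and signal to noise measuring lysate protein binding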
# [10] = tested on: Sonic hedgehog protein (Shh); test: small-molecule binders of Shh protein, primary screen, biochemical, small-molecule microarray, 635/667 nm fluorescence (AID 1151); settings: small-molecule microarray binding, 635 nm fluorescence; higher = more signal;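 further: Shh protein binding to compounds spotted on small-molecule microarray slides; score combines spot fluorescence intensity with signal-to-noise across triplicate slides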
# [11] = E. coli DRC41 culture turbidity changes, primary screen, E. coli filamentation inducer project, strain DRC41, OD650, 48 h (AID 1152);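 further: E. coli MC1000 strain DRC41 lacking acrAB efflux pump and sulA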; settings: E. coli DRC41 (acrAB sulA), higher = more signal, called active from +8 up or from −8 down
# [12] = small-molecule binders of probe aLefty1, primary screen, biochemical, small-molecule microarray, 635/667 nm fluorescence (AID 1153); settings: higher = more signal;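 further: score merges spot fluorescence with signal-to-noise ratio from the scanned slide images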
# [13] = PSAC antagonists in infected red cells, primary screen, cell-based, P. falciparum Indochina, OD700, 1 h (AID 1154); settings: P. falciparum Indochina infected RBC osmotic lysis, higher = more signal, called active from +8 up or from −8 down
# [14] = PSAC antagonists in infected red cells, primary screen, cell-based, P. falciparum Indochina, OD700, 2 h (AID 1155);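 further: lysis reports solute entry through the parasite surface anion channel PSAC; channel blockers reduce lysis of infected cells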; settings: P. falciparum Indochina infected erythrocytes, osmotic lysis OD700; higher = more signal, called active from +8 up or from −8 down
# [15] = osmotic lysis modulators in infected erythrocytes, primary screen, PSAC antagonist project, cell-based, P. falciparum Indochina, OD700, 3 h (AID 1156); settings: higher = more signal, called active from +8 up or from −8 down
# [16] = PSAC antagonists in infected red cells, primary screen, cell-based, P. falciparum Indochina, OD700, 18 h (AID 1157); settings: P. falciparum Indochina infected erythrocytes, osmotic lysis OD700, 18 h; higher = more signal, called active from +8 up or from −8 down
# [17] = modulators of S6 phosphorylation in cells, primary screen, cell-based, A549, cytoblot, luminescence, serum-stimulated (AID 1158); settings: A549 phospho-S6 cytoblot, 5 h, higher = more signal;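 further: serum-stimulated A549 lung adenocarcinoma cells; signal is phosphorylated S6 detected by cytoblot immunostaining with HRP secondary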
# [18] = target: NADPH oxidase 2 (Homo sapiens) (UniProt P04839); test: NOX2-dependent H2O2 signal modulators, primary screen, NOX inhibitor project, cell-based, HEK293-NOX2, PMA-stimulated, Amplex Red fluorescence (AID 1159); settings: 45 min, higher = more signal, called active from +8 up or from −8 down; further: test concentration not given here
# [19] = target: NADPH oxidase 4 (Homo sapiens) (UniProt Q9NPH5); test: NOX4-dependent H2O2 signal modulators, primary screen, NOX inhibitor project, cell-based, HEK293-NOX4, tetracycline-induced, Amplex Red fluorescence (AID 1160); settings: 45 min, higher = more signal, called active from +8 up or from −8 down
# [20] = target: NADPH oxidase 5 (Homo sapiens) (UniProt Q96PH1); test: NOX5-dependent H2O2 signal modulators, primary screen, NOX inhibitor project, cell-based, HEK293-NOX5, Amplex Red fluorescence (AID 1161); settings: HEK293-NOX5, ionomycin, 45 min, higher = more signal
# Chain of NADPH oxidase 5 (Homo sapiens) (Q96PH1 whole entry, looked up): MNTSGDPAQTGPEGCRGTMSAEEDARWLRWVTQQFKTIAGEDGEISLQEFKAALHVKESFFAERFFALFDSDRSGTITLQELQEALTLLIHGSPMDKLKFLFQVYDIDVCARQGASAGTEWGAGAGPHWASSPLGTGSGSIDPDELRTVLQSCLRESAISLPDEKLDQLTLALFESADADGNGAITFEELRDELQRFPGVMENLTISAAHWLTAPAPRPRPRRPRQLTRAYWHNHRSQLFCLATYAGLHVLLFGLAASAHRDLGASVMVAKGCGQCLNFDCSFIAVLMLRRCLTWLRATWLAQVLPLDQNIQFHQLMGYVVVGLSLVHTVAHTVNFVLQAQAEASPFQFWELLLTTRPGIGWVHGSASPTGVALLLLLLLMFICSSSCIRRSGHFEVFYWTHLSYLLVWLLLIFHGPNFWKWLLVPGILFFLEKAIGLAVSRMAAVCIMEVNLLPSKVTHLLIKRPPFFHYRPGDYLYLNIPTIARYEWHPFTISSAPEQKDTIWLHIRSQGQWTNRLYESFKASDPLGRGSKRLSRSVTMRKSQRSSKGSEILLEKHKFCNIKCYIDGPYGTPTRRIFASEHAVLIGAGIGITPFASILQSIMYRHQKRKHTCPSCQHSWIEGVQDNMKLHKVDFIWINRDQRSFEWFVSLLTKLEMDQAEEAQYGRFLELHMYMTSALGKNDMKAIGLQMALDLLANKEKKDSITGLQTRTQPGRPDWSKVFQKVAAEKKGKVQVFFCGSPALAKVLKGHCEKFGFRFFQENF
# Chain of NADPH oxidase 2 (Homo sapiens) (P04839 whole entry, looked up): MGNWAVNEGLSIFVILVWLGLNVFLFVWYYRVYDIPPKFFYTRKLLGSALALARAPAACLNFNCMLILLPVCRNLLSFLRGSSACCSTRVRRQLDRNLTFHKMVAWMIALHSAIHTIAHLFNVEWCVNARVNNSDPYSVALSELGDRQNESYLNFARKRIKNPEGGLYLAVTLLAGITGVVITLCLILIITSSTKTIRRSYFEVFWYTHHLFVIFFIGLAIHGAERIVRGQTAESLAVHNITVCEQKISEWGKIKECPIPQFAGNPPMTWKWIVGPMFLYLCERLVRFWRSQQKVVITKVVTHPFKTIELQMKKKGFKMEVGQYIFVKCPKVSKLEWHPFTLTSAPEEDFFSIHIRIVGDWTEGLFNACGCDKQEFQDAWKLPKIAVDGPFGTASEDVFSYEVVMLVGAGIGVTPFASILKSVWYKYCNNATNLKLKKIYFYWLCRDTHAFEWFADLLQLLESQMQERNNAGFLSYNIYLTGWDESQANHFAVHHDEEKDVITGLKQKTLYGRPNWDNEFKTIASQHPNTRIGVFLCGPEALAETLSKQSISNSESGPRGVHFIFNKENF
# Chain of NADPH oxidase 4 (Homo sapiens) (Q9NPH5 whole entry, looked up): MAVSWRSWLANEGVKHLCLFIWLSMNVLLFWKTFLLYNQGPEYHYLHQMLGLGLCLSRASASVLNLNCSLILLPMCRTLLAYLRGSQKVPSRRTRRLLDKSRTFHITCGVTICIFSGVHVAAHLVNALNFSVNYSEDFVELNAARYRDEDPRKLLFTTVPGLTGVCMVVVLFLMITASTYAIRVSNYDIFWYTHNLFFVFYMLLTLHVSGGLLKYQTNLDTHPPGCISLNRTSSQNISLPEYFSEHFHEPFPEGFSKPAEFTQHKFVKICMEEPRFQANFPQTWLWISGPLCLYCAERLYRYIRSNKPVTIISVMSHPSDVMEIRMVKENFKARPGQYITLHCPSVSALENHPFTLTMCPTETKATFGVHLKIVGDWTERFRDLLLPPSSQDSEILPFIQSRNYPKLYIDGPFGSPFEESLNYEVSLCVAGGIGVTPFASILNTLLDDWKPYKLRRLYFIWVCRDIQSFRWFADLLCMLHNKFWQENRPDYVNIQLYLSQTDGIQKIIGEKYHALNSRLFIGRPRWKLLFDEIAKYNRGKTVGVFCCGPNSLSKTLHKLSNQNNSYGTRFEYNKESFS
# Chain of Streptavidin (Streptomyces avidinii) (P22629 whole entry, looked up): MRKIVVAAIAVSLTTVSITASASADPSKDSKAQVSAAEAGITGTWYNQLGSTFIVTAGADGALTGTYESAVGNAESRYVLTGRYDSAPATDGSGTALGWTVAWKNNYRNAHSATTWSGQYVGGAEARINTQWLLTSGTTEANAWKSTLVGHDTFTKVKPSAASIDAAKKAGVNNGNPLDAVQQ
# Chain of Torsin-1A (Homo sapiens) (O14656 whole entry, looked up): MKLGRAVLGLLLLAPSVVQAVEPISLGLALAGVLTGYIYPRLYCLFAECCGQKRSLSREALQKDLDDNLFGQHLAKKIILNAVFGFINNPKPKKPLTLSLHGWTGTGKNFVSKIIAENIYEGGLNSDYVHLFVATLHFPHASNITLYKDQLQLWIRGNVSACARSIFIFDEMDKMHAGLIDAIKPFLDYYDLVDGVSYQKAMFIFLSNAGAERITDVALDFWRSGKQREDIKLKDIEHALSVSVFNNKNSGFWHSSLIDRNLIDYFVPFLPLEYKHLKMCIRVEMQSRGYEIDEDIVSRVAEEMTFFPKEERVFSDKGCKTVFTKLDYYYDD
SMILES,composite z-score [1],z-score [2],z-score [3],z-score [4],z-score [5],composite z-score [6],composite z-score [7],composite z-score [8],composite z-score [9],composite z-score [10],z-score [11],composite z-score [12],z-score [13],z-score [14],z-score [15],z-score [16],z-score [17],z-score [18],z-score [19],z-score [20]
COc1ccc(C(O)C2C=CC3C(=O)N(c4ccccc4)C(=O)C3N2Nc2ccccc2F)cc1 (stereo not given),0.0178,-0.0475 (inactive),-0.749 (inactive),-0.228 (inactive),0.604 (inactive),0.316,1.52,0.216,0.732,0.379,-1.19 (inactive),0.167,4.67 (inactive),1.33 (inactive),0.0183 (inactive),0.635 (inactive),-0.331,-1.34 (inactive),-3.63 (inactive),-1.7
C=C(/C(=C/C[C@@H](OC(=O)c1ccncc1)c1cccc(OCCO)c1)c1cnc2ccccc2c1)C(C)C,0.782,-2.31 (inactive),-0.454 (inactive),1.69 (inactive),0.628 (inactive),1.62,0.0422,0.199,0.128,2,0.172 (inactive),0.13,13.7 (active),1.86 (inactive),1.32 (inactive),0.897 (inactive),0.199,-1.34 (inactive),-0.507 (inactive),-0.782
COC(=O)[C@@]1(Cc2ccc(F)cc2)[C@H]2c3cc(C(=O)N(C)C)n(Cc4c(CO)[nH]cc(C)c4=O)c3C[C@H]2CN1C(=O)c1ccccc1,0.39,-0.401 (inactive),-0.00694 (inactive),0.39 (inactive),1.15 (inactive),-0.0278,0.0212,0.475,-0.134,-0.462,-1.35 (inactive),0.0752,0.756 (inactive),0.19 (inactive),0.865 (inactive),0.816 (inactive),-0.122,0.31 (inactive),-0.0408 (inactive),-3.5
COCCCNC(=O)[C@@]1(c2ccc([N+](=O)[O-])cc2)CC(=O)N(C(C)C)[C@@H]1c1ccc(CO)cc1,0.0039,0.433 (inactive),0.797 (inactive),0.495 (inactive),0.0212 (inactive),-0.934,0.315,0.722,1.05,0.0776,0.569 (inactive),0.125,0.481 (inactive),-0.135 (inactive),-0.288 (inactive),-0.0629 (inactive),0.361,-0.635 (inactive),0.726 (inactive),-0.0684
C=CC1c2cc(O)c(OC)cc2CCN1Cc1ccc([N+](=O)[O-])o1 (stereo not given),0.17,-0.244 (inactive),1.47 (inactive),-0.321 (inactive),-0.625 (inactive),0.39,0.027,-0.17,0.745,-0.873,1.09 (inactive),0.0455,7.89 (inactive),1.17 (inactive),-0.0585 (inactive),0.596 (inactive),0.325,-3.42 (inactive),-3.12 (inactive),-3.25
CC(C)CNC(=O)[C@@]1(C)c2ccccc2C(=O)N(Cc2cc(C(F)(F)F)cc(C(F)(F)F)c2)[C@H]1c1ccc(CO)cc1,-0.445,-3.12 (inactive),0.92 (inactive),0.414 (inactive),-0.578 (inactive),-0.366,-0.0987,-0.918,-0.267,-0.117,0.516 (inactive),-0.101,7.12 (inactive),1.13 (inactive),2.06 (inactive),0.428 (inactive),-0.404,-0.766 (inactive),0.596 (inactive),0.821
COc1ccc([Si](C)(C)[C@@H]2[C@@H](CC(=O)N3Cc4ccccc4C[C@H]3CO)O[C@]3(C(=O)N(c4ccccc4)c4ccccc43)[C@H]2C)cc1,0.6,-4.81 (inactive),-0.751 (inactive),2.36 (inactive),0.931 (inactive),0.627,0.128,1.56,0.871,1.47,0.162 (inactive),0.855,6.47 (inactive),1.76 (inactive),0.168 (inactive),1.65 (inactive),0.947,0.651 (inactive),0.71 (inactive),0.544
COCC1C2CC[C@H]3C(OCc4ccc(OC)cc4)OC[C@]4(C)[C@H]3C2=C(CN4C(=O)OC(C)(C)C)[C@H](C)C1COC (stereo not given in full),0.261,-2.88 (inactive),0.413 (inactive),-0.185 (inactive),-0.0287 (inactive),2.08,-0.321,0.187,0.255,0.298,-1.23 (inactive),-0.302,3.68 (inactive),-0.556 (inactive),0.308 (inactive),-2.05 (inactive),2.25,-1.53 (inactive),-1.89 (inactive),-2.99
CCOC(=O)C1=C[C@@H](C(C)(C)C)N(S(=O)(=O)c2ccc(C)cc2)[C@H]1c1ccc(C)cc1,0.514,-5 (inactive),0.311 (inactive),-0.0137 (inactive),-0.1 (inactive),1.35,0.0857,0.392,0.361,1.7,-1.92 (inactive),0.121,0.302 (inactive),0.54 (inactive),0.0464 (inactive),-0.0532 (inactive),-0.53,-0.875 (inactive),-0.25 (inactive),0.251
